Reference: PubChem BioAssay AID493240 (Broad Institute, 2011)
Among all 1,300 compounds or so, about 270 (21%) were called active. A selection follows. Measured potencies and affinities stand elsewhere. A number with no mark means an inactive call. No rule for the calls is given here.

Test: SK-MEL-5 parental cell viability loss, dose response, orthogonal assay for MITF inhibitor project, CellTiter-Glo, cherry-picked, set 3 (AID 493240)
Conditions: SK-MEL-5 viability, ATP luminescence (CellTiter-Glo), 24 h; series mostly up to 35 µM; activity change, negative = viability loss: at the top concentration

| SMILES | activity change, negative = viability loss [%] |
| --- | --- |
| Cc1cc(C(=O)Nc2ccc([N+](=O)[O-])cn2)cs1 | 1.28 |
| CCOC(=O)c1cc2sccc2n1CC(=O)N1c2ccccc2CC1C (stereo unspecified) | -48.5 |
| O=C(Nc1ccc2c(c1)OCCO2)c1cccc(Cl)c1Cl | 6.72 |
| O=C(c1nnsc1S(=O)(=O)c1ccc(Cl)cc1)N1CCOCC1 | -10.9 |
| CC(C)(CO)NC(=O)c1ccc2nc(Cc3cccc(Cl)c3)oc2c1 | 8.31 |
| COc1ccc2cc3cc(C(=O)NCCc4ccc(OC)c(OC)c4)oc3nc2c1 | -23.3 |
| Cc1ccccc1C(=O)O/N=C(\N)c1ccc([N+](=O)[O-])cc1 | -4.23 |
| Nc1ccc(-c2ncc(-c3ccccc3)o2)cc1 | -2.92 |
| CCOC(=O)CSC1=NC(=O)/C(=C\c2ccc(OC(C)=O)cc2)S1 | -10.5 |
| CCOC(=O)CSC1=NC(=O)/C(=C\c2ccc(Cl)cc2)S1 | -52.8 |
| CC(Oc1ccccc1)C(=O)Nc1nc(-c2ccccn2)cs1 (stereo unspecified) | -18.7 |
| CC(C)(C)C1CCC(OC(=O)CN2CCCCC2)CC1 (stereo unspecified) | -11.8 |
| CC(O)CNC(=O)C1CCN(Cc2ccc(OCc3ccccc3)cc2)CC1 (stereo unspecified) | -5.93 |
| Cc1cc(C(=O)CN2C(=O)c3ccccc3S2(=O)=O)c(C)n1-c1ccccc1 | -9.62 |
| O=C(N/N=C\c1cc(Br)ccc1O)c1ccc(S(=O)(=O)N2CCCCC2)cc1 | -30.4 |
| COC(=O)[C@@H](C)NC(=O)c1ccc2oc(CCc3ccccc3)nc2c1 | 2.14 |
| O=C(Nc1nc2ccccc2s1)c1ccccc1[N+](=O)[O-] | -11.7 |
| Cc1nc2nc(C)c(NS(=O)(=O)c3ccc4c(c3)CCCC4)c(=O)n2[nH]1 | 3.77 |
| COc1ccc(/C=C2\SC(=O)N(CCCC(=O)Nc3cc(Cl)ccc3C(=O)O)C2=O)cc1 | -7.19 |
| CC(C)c1ccc(CNc2ncccn2)cc1 | 4.61 |
| COC(=O)c1ccc(/C=C(\C#N)C(=O)NC(C)c2ccccc2)cc1 (stereo unspecified) | -23.5 |
| Clc1ccc(-c2nc(-c3ccncc3)no2)c(Cl)c1 | 6.89 |
| Cc1ccc(C2CC(C(F)(F)F)n3nc(C(=O)NCc4c(C)nn(C)c4C)c(Cl)c3N2)cc1 (stereo unspecified) | -39.3 |
| Cc1nn(-c2ccccc2Cl)c(Cl)c1/C=N/Nc1cccc(C(=O)O)c1 | -8.47 |

| SMILES | activity change, negative = viability loss [%] |
| --- | --- |
| O=C(Nc1ccc(OC(F)(F)F)cc1)c1[nH]ncc1[N+](=O)[O-] | 6.68 |
| C=CCNC(=O)Cn1nnc(-c2ccc(-c3ccc(OC)cc3)cc2)n1 | -0.141 |
| C=CCOc1ccc(/C=C2\SC(=S)N(CCC(=O)O)C2=O)cc1 | 13.3 |
| CCc1nc2oc3ccccc3c(=O)c2cc1C(=O)OC | -4.67 |
| COc1ccc(S(=O)(=O)N2CCCCC2)cc1NC(=O)c1ccc([N+](=O)[O-])o1 | -35.1 |
| CCCCOC(=O)c1[nH]c(C)c(C(=O)OC)c1C | -15.2 |
| Oc1ccc(CNc2ccccc2F)c2cccnc12 | -40.5 |
| O=C(Cn1ncc(Cl)c(Cl)c1=O)c1ccc(Cl)cc1 | -28.3 |
| Nc1nnnn1/N=C/C(Br)=C/c1ccccc1 | -14.9 |
| Cc1ccsc1C(=O)OCC(=O)Nc1sccc1C(N)=O | -4.08 |
| CN(C)c1nc(C=C(C#N)C#N)c(Cl)n1-c1ccc(F)cc1 | -72.3 |
| COc1ccc(-c2cc(-c3ccccc3O)[nH]n2)cc1OC | 5.33 |
| COc1ccc(/C=N/Nc2ccccn2)cc1OC | 3.77 |
| CCCCNC(=O)Nc1ccc(C2SCCS2)cc1 | -12.7 |
| CN(C)Cc1c(O)ccc2c1O/C(=C\C=C\c1ccccc1)C2=O | 6.11 |
| Cc1nc2ccccn2c1C(=O)/C=C/c1cccc([N+](=O)[O-])c1 | 13.3 |
| O=C(/C=C/c1cccc([N+](=O)[O-])c1)n1cnc2ccccc21 | 23.4 |
| CCCOC(=O)c1ccc(NC(=O)C2CCCO2)cc1 (stereo unspecified) | 11.9 |
| O=C(Nc1nnc(Cc2ccccc2)s1)c1ccccc1 | 10 |
| CCOc1ccc(NC(=O)Nc2cccc(C(=O)O)c2)cc1 | -24.5 |
| Cc1ccc(O)c(NC(=O)c2ccc3c(c2)C(=O)N(CC(C)C)C3=O)c1 | -15.1 |
| CCN(CC)C(=O)CCCOc1ccc(Cl)cc1Cl | -3.19 |
| O=C(O)c1cccc(N/N=C/c2cccs2)c1 | -4.73 |
| N#Cc1cc2c(nc1SC1CC(=O)N(c3ccccc3)C1=O)CCC2 (stereo unspecified) | -10.3 |

| SMILES | activity change, negative = viability loss [%] |
| --- | --- |
| CCOC(=O)c1nnn(-c2ccc([N+](=O)[O-])cc2[N+](=O)[O-])c1C | -37.1 |
| Cc1ccc2nc3cc([N+](=O)[O-])cc([N+](=O)[O-])c3cc2c1 | -29.9 |
| COc1ccc(Nc2oc(-c3ccc(OC)cc3)nc2C#N)cc1 | 8.58 |
| Cc1cccc(-c2nc(C#N)c(NCc3ccco3)o2)c1 | 11.6 |
| COC(=O)c1c(C)[nH]c(/C=N/Nc2ccccc2)c1C | -6.74 |
| OCCNc1c2ccccc2nc2c(F)c(F)c(F)c(F)c12 | -36.1 |
| FC(F)(F)Oc1ccc(-c2cn3cccnc3n2)cc1 | -0.472 |
| COc1ccc(NC(=O)Nc2ccc(F)c(F)c2)c(OC)c1 | 4.2 |
| Cc1ccc(-c2c[n+](Cc3ccc(Cl)cc3)c3n2CCC3)cc1 | -25.2 |
| Cc1ccc(-c2c[n+](Cc3cccc(Cl)c3)c3n2CCC3)cc1 | -18.5 |
| CC1CC(C)C[N+](=C2C=C(N3CCCC3)CC(C)(C)C2)C1 (stereo unspecified) | -40.1 |
| COc1ccc(-c2noc(-c3cccs3)n2)cc1OC | 4.3 |
| CCN(CC)S(=O)(=O)c1ccc(N2CCCC2)c(NC(=O)c2ccc([N+](=O)[O-])o2)c1 | -23.8 |
| O=C(Nc1cccnc1Cl)c1cc(-c2ccco2)on1 | -0.292 |
| CSc1nc(N)n2nc(-c3ccccc3)cc2n1 | -39.1 |
| COc1ccc(C(NC(C)=O)c2ccc3cccnc3c2O)c(OC)c1 (stereo unspecified) | -15.9 |
| COc1ccc(-c2csc(N(C)C(=O)c3ccco3)n2)cc1 | -3.54 |
| C(=N\Nc1cc(N2CCCCC2)ncn1)/c1ccco1 | 7.34 |
| CC(=O)c1sc(N/N=C\c2ccc(N(C)C)cc2)nc1C | 6.94 |
| Cc1csc(N/N=C/c2ccc([N+](=O)[O-])cc2)n1 | -1.39 |
| CCOc1ccc(C(=O)N2CCc3ccccc32)cc1 | 13.3 |
| CC(=O)Oc1ccc(C)cc1-n1nc2ccccc2n1 | -20.8 |
| CC(=O)Cn1ncc(Br)c(Br)c1=O | -30.7 |
| O=C(CCCN1C(=O)S/C(=C\c2ccccc2)C1=O)NNC(=O)c1ccccc1O | -13.1 |

| SMILES | activity change, negative = viability loss [%] |
| --- | --- |
| O=C(CCCCl)NC(=S)Nc1ccc(N2CCOCC2)cc1 | -8.43 |
| N/C(=N\OC(=O)Cc1cccs1)c1ccccc1 | 0.942 |
| Cc1cc(C(=O)CSc2nnc3ccccn23)c(C)n1-c1ccccc1 | -10.6 |
| O=C(Nc1cnc2ccccn2c1=O)c1ccc(F)cc1 | -6.16 |
| CC1(C(=O)N/N=C/c2ccc([N+](=O)[O-])o2)CC1(Br)Br (stereo unspecified) | -26.3 |
| O=C(Cc1ccc2c(c1)OCO2)NN=Cc1ccc([N+](=O)[O-])o1 | -42.9 |
| Cc1ccc(NC(=O)CCC(=O)N/N=C/c2ccc([N+](=O)[O-])o2)cc1C | -18.4 |
| Cc1ccc(NCC(=O)N/N=C\c2ccc([N+](=O)[O-])o2)cc1 | -19.5 |
| CCCCn1c(=O)[nH]c(=O)c2c1nc(Cn1ncc(Cl)c(Cl)c1=O)n2CCC | -22.5 |
| O=c1c(Cl)c(Cl)cnn1-c1ccccc1 | 9.14 |
| CC(=O)OCCCNc1cc(Sc2ccc(Cl)cc2)c2nonc2c1[N+](=O)[O-] | -20.4 |
| Cc1ccccc1OCc1nc2c3cnn(C)c3ncn2n1 | -14.4 |
| c1cnc(SCCOc2ccc3c(c2)CCC3)nc1 | -7.47 |
| Cc1ccc(NC(=O)c2cnc3ccccc3n2)cc1C | -2.28 |
| CCn1nccc1C(=O)Nc1ccc(C)c(C)c1 | -20.2 |
| ClC1(Cl)CC1CSc1nnc(-c2ccncc2)o1 (stereo unspecified) | -9.13 |
| O=C(Nc1ccc2nc3n(c(=O)c2c1)CCCCC3)c1cc([N+](=O)[O-])ccc1F | -9.63 |
| CC1CCN(CC2C(=O)O[C@@H]3C[C@@]4(C)CCC[C@H](C)C4=C[C@H]23)CC(C)(C)C1 (stereo partly specified) | 11.1 |
| COc1cc(C(=O)N/N=C(\c2ccccc2)c2ccccn2)cc(OC)c1OC | -31.3 |
| O=C(NCc1ccc2c(c1)OCO2)c1cc(=O)[nH]c2ccccc12 | 6.22 |
| COc1ccc(N(Cc2cc(=O)[nH]c3ccccc23)C(=O)CCl)cc1 | -30.3 |
| CCC(=O)OCCNc1cc(Sc2nccn2C)c2nonc2c1[N+](=O)[O-] | -33.1 |
| O=C1c2ccccc2C(=O)N1CCSc1ccccc1 | -4.55 |
| CN(c1ccc2nc3ccccc3c(=O)n2n1)C1CCCCC1 | -39.1 |

| SMILES | activity change, negative = viability loss [%] |
| --- | --- |
| O=C(CCl)Nc1cn(-c2ccccc2)nc1-c1ccccc1 | -17.3 |
| Cc1ccc(NC(=O)c2cc(-c3cccs3)on2)cc1 | 2.76 |
| Cc1ccc2oc(C(Cl)(Cl)Cl)cc(=O)c2c1 | -6.41 |
| O=C(CCl)N1c2ccccc2CCc2ccccc21 | -16.3 |
| Cc1ccc(NC(=O)/C=C/c2ccc([N+](=O)[O-])s2)c(C)c1 | 18.1 |
| CCCOc1ccc(C(=O)C(CN2CCCC2)c2ccccc2)cc1 (stereo unspecified) | -40 |
| CCSC1(SCC)N=C(N)C2(C#N)C(c3ccc(F)cc3)C12C#N (stereo unspecified) | -37.1 |
| O=C(CCCc1ccccc1)Nc1cccc(C(=O)O)c1 | -5.13 |
| O=C(CSCc1c(F)cccc1F)Nc1ccccc1 | 2.98 |
| CSc1nc(N)n2nc(-c3ccc(Cl)cc3)cc2n1 | -3.88 |
| N#C/C(=C\C=C\c1ccccc1[N+](=O)[O-])C(=O)NC1CCCCC1 | -38.9 |
| CN(C)c1nc(-c2ccccn2)nnc1-c1ccccc1 | -10.7 |
| CCOc1cc(/C=C\[N+](=O)[O-])ccc1OCC(=O)N1CCOCC1 | -19.4 |
| CS(=O)(=O)c1ccc2nc(NC(=O)c3ccccc3Br)sc2c1 | -3.07 |
| COc1ccc(-n2ncc3c(N4CCCCC4)ncnc32)cc1 | -42.2 |
| CN(C)c1cc[n+](CC(=O)c2ccc(-c3ccccc3)cc2)cc1 | -43.2 |
| COc1cccc(NC(=O)c2cnn(-c3ccccc3)c2C)c1 | -15.4 |
| CN1CCN(CCCOc2ccc(-c3ccccc3)cc2)CC1 | -25.3 |
| O=C(CCl)N1N=C(c2ccco2)CC1c1cccs1 (stereo unspecified) | -17.2 |
| CC(C)(C)OC(=O)N1CCN(C(=O)c2nc[nH]c2C(=O)N2CCN(c3ccccc3)CC2)CC1 | -30.5 |
